Data on 38 compounds can be found in PubChem BioAssay.

Active and inactive are the calls of the source.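 Rule for the calls, unless noted: active = at least 20% inhibition of 6-phosphogluconate dehydrogenase activity; inactive = the rest.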

Tested on in the first assay: not listed separately
The experiment in a line: decreased DLD-1 cellular survival, CellTiter-Glo luminescent readout, NPC compound collection, primary HTS (AID 1117346;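 active = compounds that lower survival of DLD-1 colon cancer cells in the luminescence readout, no cutoff given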). As to conditions: DLD-1 viability, CellTiter-Glo luminescence; at 20 µM (top of the series). (In ATP-based viability assays light output follows the ATP content of the culture.)
With `C[C@]12CCC(=O)C=C1CC[C@@H]1[C@@H]2[C@@H](O)C[C@@]2(C)[C@H]1CC[C@]2(O)C(=O)COP(=O)(O)O`, the viability decrease (inhibition) was -10.7% (inactive).
Still for that read-out and setting: to `CCCc1ncc(C[n+]2ccccc2C)c(N)n1` belongs -13.4% (inactive); to `COc1cc(NS(=O)(=O)c2ccc(N)cc2)nc(OC)n1`, 0.7% (inactive); to `Cc1cc(NC(=O)C2=C(O)c3ccccc3S(=O)(=O)N2C)no1`, -7.2% (inactive).
`O=C(O)[C@@H](O)[C@H](O)[C@H](O)[C@@H](O)C(=O)O`: the viability decrease (inhibition) is -6.1% (inactive).
On the same count and under the same terms, next, `CN1CCOC(c2ccccc2)c2ccccc2C1` (stereo unspecified): -7.2% (inactive); `Cc1cccc(N(C)C(=S)Oc2ccc3ccccc3c2)c1`: 56.8% (active).
For `O=C1c2ccccc2C(=O)C1c1ccccc1`, the viability decrease (inhibition) was -4.85% (inactive).
On the same count and under the same terms, next, `Cc1onc(-c2ccccc2Cl)c1C(=O)N[C@@H]1C(=O)N2[C@@H]1SC(C)(C)[C@@H]2C(=O)O`: -0.7% (inactive); `CO[C@]12C[C@@H](COC(=O)c3cncc(Br)c3)CN(C)[C@@H]1Cc1cn(C)c3cccc2c13`: 23.6% (inactive); `Cc1ccccc1OCC(O)CO` (stereo unspecified): -25.4% (inactive).
The same measure, in the same setting: to `Cc1ccc(C(C)C)cc2c(C)ccc1-2` belongs -6.8% (inactive); to `O=C1C(=O)c2ccccc2C(O)=C1C1CCC(c2ccc(Cl)cc2)CC1` (stereo unspecified), 99% (active).
Still for that read-out and setting: next, `Cc1ccc2c(Cl)cc(Cl)c(O)c2n1`: 3.5% (inactive); `NC(N)=NS(=O)(=O)c1ccc(N)cc1`: 5.6% (inactive); `CCOc1ccc(NC(C)=O)cc1`: -6.2% (inactive).
On to `Cn1c(=O)c2c(ncn2CC(O)CO)n(C)c1=O` (stereo unspecified), for which the viability decrease (inhibition) was 5.3% (inactive).
Consider `Cc1cc(=O)n(-c2ccccc2)n1C`, for which the viability decrease (inhibition) is -8.2% (inactive).
Same read-out and setting: next, `O=C(O)c1ccccc1Nc1cccc(C(F)(F)F)c1`: 78.8% (active).
`CC1=NN(c2ccccc2)C(=O)C1`: the viability decrease (inhibition) is 12.2% (inactive).
On to `Cc1c(C(=O)O)c(O)cc2c1C(=O)c1c(O)c([C@@H]3O[C@H](CO)[C@@H](O)[C@H](O)[C@H]3O)c(O)c(O)c1C2=O`, for which the viability decrease (inhibition) was 34.5% (inactive).
Same read-out and setting: to `CC(C)(Sc1cc(C(C)(C)C)c(O)c(C(C)(C)C)c1)Sc1cc(C(C)(C)C)c(O)c(C(C)(C)C)c1` belongs 37.1% (inactive); to `CN1C(C(=O)Nc2ccccn2)=C(O)c2sccc2S1(=O)=O`, -0.2% (inactive); to `CCCCC(=O)O[C@]1(C(=O)CO)[C@@H](C)C[C@H]2[C@@H]3CCC4=CC(=O)C=C[C@]4(C)[C@@]3(F)[C@@H](O)C[C@@]21C`, 11% (inactive).
On the same count and under the same terms, next, `COc1ccccc1OCC(O)CO` (stereo unspecified): -4.85% (inactive); `CCCCOc1cc(C(=O)NCCN(CC)CC)c2ccccc2n1`: 29.5% (inactive); `CC1(C)O[C@H]2CC(=O)OC[C@]23[C@H]2CC[C@@]4(C)[C@H](c5ccoc5)OC(=O)[C@H]5O[C@]54[C@]2(C)C(=O)C[C@@H]13`: -9.6% (inactive).
As to `CC1=CC(=O)c2ccccc2C1=O`, the viability decrease (inhibition) is 103% (active).
Consider `COc1ccc2c(c1)c(CC(=O)OCC(=O)O)c(C)n2C(=O)c1ccc(Cl)cc1`, for which the viability decrease (inhibition) was 0.1% (inactive).
Still for that read-out and setting: next, `CC/C(=C(/CC)c1ccc(O)cc1)c1ccc(O)cc1`: 98.4% (active).
As for `COc1cc(C(=O)NCc2ccc(OCCN(C)C)cc2)cc(OC)c1OC`, the viability decrease (inhibition) was -8.9% (inactive).
Regarding `O=C1c2ccccc2C(=O)c2c1ccc(O)c2O`, the viability decrease (inhibition) was 65.7% (active).
Same read-out and setting: to `CCN(CC)CCOC(=O)C(c1ccccc1)c1ccccc1` belongs 5.6% (inactive).
Regarding `CC1=C(C(=O)O)N2C(=O)[C@@H](NC(=O)[C@H](N)C3=CCC=CC3)[C@H]2SC1`, the viability decrease (inhibition) is 16.5% (inactive).
On the same count and under the same terms, to `NC(=O)NC1NC(=O)NC1=O` (stereo unspecified) belongs -6.65% (inactive); to `CC(C)NC[C@@H](O)COc1cccc2ccccc12`, 13.7% (inactive).
Same read-out and setting: to `N=C(N)N` belongs -1.3% (inactive); to `CCOC(=O)[C@H](CCc1ccccc1)N[C@@H](C)C(=O)N1CCC[C@H]1C(=O)O`, 3.4% (inactive).

The next assay deals with 6-phosphogluconate dehydrogenase, decarboxylating (Homo sapiens) (UniProt P52209). Briefly: 6PGD enzyme inhibitors, primary screen, biochemical, human, recombinant enzyme, NADPH absorbance (AID 1159550). Conditions: recombinant 6PGD, NADPH absorbance 341 nm; at 10 µM; active compounds read high.
Sequence of 6-phosphogluconate dehydrogenase, decarboxylating (Homo sapiens) (P52209 whole entry, looked up): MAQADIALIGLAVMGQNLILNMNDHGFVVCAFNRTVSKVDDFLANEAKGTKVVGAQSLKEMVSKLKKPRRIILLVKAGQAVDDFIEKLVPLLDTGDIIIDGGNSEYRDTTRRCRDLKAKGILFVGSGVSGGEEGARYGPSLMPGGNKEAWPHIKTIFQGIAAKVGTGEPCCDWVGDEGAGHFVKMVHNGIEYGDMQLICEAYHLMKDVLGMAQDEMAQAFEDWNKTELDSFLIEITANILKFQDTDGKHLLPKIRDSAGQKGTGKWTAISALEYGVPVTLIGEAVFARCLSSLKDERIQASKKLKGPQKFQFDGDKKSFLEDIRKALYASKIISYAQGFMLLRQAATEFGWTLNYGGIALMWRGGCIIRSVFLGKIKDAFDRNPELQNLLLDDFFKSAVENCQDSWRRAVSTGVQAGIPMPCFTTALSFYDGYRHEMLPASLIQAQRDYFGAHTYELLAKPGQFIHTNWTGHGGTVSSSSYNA
Usually inhibition stands for the relative decrease from the control value, in per cent. Turning to `C[C@]12CCC(=O)C=C1CC[C@@H]1[C@@H]2[C@@H](O)C[C@@]2(C)[C@H]1CC[C@]2(O)C(=O)COP(=O)(O)O`, the inhibition was 7.31% (inactive).
As for `CCCc1ncc(C[n+]2ccccc2C)c(N)n1`, the inhibition is -3.15% (inactive).
Still for that read-out and setting: to `COc1cc(NS(=O)(=O)c2ccc(N)cc2)nc(OC)n1` belongs -12.2% (inactive); to `Cc1cc(NC(=O)C2=C(O)c3ccccc3S(=O)(=O)N2C)no1`, 0.485% (inactive).
The same measure, in the same setting: to `O=C(O)[C@@H](O)[C@H](O)[C@H](O)[C@@H](O)C(=O)O` belongs 3.91% (inactive).
The same measure, in the same setting: to `CN1CCOC(c2ccccc2)c2ccccc2C1` (stereo unspecified) belongs 5.09% (inactive); to `Cc1cccc(N(C)C(=S)Oc2ccc3ccccc3c2)c1`, 6.26% (inactive); to `O=C1c2ccccc2C(=O)C1c1ccccc1`, 8.94% (inactive).
With `Cc1onc(-c2ccccc2Cl)c1C(=O)N[C@@H]1C(=O)N2[C@@H]1SC(C)(C)[C@@H]2C(=O)O`, the inhibition was -7.26% (inactive).
On the same count and under the same terms, to `CO[C@]12C[C@@H](COC(=O)c3cncc(Br)c3)CN(C)[C@@H]1Cc1cn(C)c3cccc2c13` belongs 6.31% (inactive); to `Cc1ccccc1OCC(O)CO` (stereo unspecified), 7.3% (inactive); to `Cc1ccc(C(C)C)cc2c(C)ccc1-2`, -19.1% (inactive).
The same measure, in the same setting: next, `O=C1C(=O)c2ccccc2C(O)=C1C1CCC(c2ccc(Cl)cc2)CC1` (stereo unspecified): 5.16% (inactive); `Cc1ccc2c(Cl)cc(Cl)c(O)c2n1`: 6.51% (inactive); `NC(N)=NS(=O)(=O)c1ccc(N)cc1`: -6% (inactive).
In the case of `CCOc1ccc(NC(C)=O)cc1`, the inhibition was 5.26% (inactive).
Same read-out and setting: to `Cn1c(=O)c2c(ncn2CC(O)CO)n(C)c1=O` (stereo unspecified) belongs -4.2% (inactive).
For the compound `Cc1cc(=O)n(-c2ccccc2)n1C`, the inhibition was 6.71% (inactive).
The same measure, in the same setting: to `O=C(O)c1ccccc1Nc1cccc(C(F)(F)F)c1` belongs 2.7% (inactive); to `CC1=NN(c2ccccc2)C(=O)C1`, 13.6% (inactive); to `Cc1c(C(=O)O)c(O)cc2c1C(=O)c1c(O)c([C@@H]3O[C@H](CO)[C@@H](O)[C@H](O)[C@H]3O)c(O)c(O)c1C2=O`, -2.65% (inactive).
Still for that read-out and setting: to `CC(C)(Sc1cc(C(C)(C)C)c(O)c(C(C)(C)C)c1)Sc1cc(C(C)(C)C)c(O)c(C(C)(C)C)c1` belongs 6.05% (inactive).
On the same count and under the same terms, next, `CN1C(C(=O)Nc2ccccn2)=C(O)c2sccc2S1(=O)=O`: -2.82% (inactive); `CCCCC(=O)O[C@]1(C(=O)CO)[C@@H](C)C[C@H]2[C@@H]3CCC4=CC(=O)C=C[C@]4(C)[C@@]3(F)[C@@H](O)C[C@@]21C`: -3.61% (inactive); `COc1ccccc1OCC(O)CO` (stereo unspecified): 12.6% (inactive).
As for `CCCCOc1cc(C(=O)NCCN(CC)CC)c2ccccc2n1`, the inhibition was -0.88% (inactive).
On the same count and under the same terms, next, `CC1(C)O[C@H]2CC(=O)OC[C@]23[C@H]2CC[C@@]4(C)[C@H](c5ccoc5)OC(=O)[C@H]5O[C@]54[C@]2(C)C(=O)C[C@@H]13`: 5.47% (inactive); `CC1=CC(=O)c2ccccc2C1=O`: 12.5% (inactive); `COc1ccc2c(c1)c(CC(=O)OCC(=O)O)c(C)n2C(=O)c1ccc(Cl)cc1`: -4.54% (inactive).
The same measure, in the same setting: next, `CC/C(=C(/CC)c1ccc(O)cc1)c1ccc(O)cc1`: 8.9% (inactive); `COc1cc(C(=O)NCc2ccc(OCCN(C)C)cc2)cc(OC)c1OC`: 10.5% (inactive).
On the same count and under the same terms, next, `O=C1c2ccccc2C(=O)c2c1ccc(O)c2O`: 1.17% (inactive); `CCN(CC)CCOC(=O)C(c1ccccc1)c1ccccc1`: -7.73% (inactive).
For the compound `CC1=C(C(=O)O)N2C(=O)[C@@H](NC(=O)[C@H](N)C3=CCC=CC3)[C@H]2SC1`, the inhibition was 12.9% (inactive).
The same measure, in the same setting: next, `NC(=O)NC1NC(=O)NC1=O` (stereo unspecified): 4.15% (inactive); `CC(C)NC[C@@H](O)COc1cccc2ccccc12`: 5.64% (inactive).
The same measure, in the same setting: next, `N=C(N)N`: 0.391% (inactive).
Still for that read-out and setting: next, `CCOC(=O)[C@H](CCc1ccccc1)N[C@@H](C)C(=O)N1CCC[C@H]1C(=O)O`: -2.48% (inactive).
